Activity calls are given as the source filed them. The calls were made as follows: active = hit-call score of the fitted dose curve at least 0.9, where 1 is the maximum; inactive = score below 0.9.
read-out: TIMP metallopeptidase inhibitor 1 (TIMP1), TIMP1 (gene 7076); assay: BSK_MyoF_TIMP1: BioMAP Diversity Plus: MyoF Assay for TIMP metallopeptidase inhibitor 1 (TIMP1) Biomarker Activity (AID 2284269); conditions: primary human lung fibroblasts
In short: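 ELISA read-out of TIMP-1 from primary human lung fibroblast cultures 24 h after compound dosing; gain of signal relative to DMSO vehicle baseline defines activity.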

Row | Compound | AC50 | outcome
1 | CCCCCCCCCCCC#N | 31.4 µM (active) | –
2 | CC(C)CCCCCCCOC(=O)c1ccccc1C(=O)OCCCCCCCC(C)C | – | inactive
3 | O=[N+]([O-])C=Cc1ccccc1 | 13.2 µM (active) | –
4 | Nc1ccc(-c2ccc(N)c(N)c2)cc1N | – | inactive

— PubChem BioAssay (EPA / NIEHS)
